Measured values: PubChem BioAssay (NCI)
About 83,000 compounds went through this panel and 20% of them were active in at least one assay; those are over-represented in the sample as a whole.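 Step 1: grow cells in 96-well plates. Step 2: add test compound at a single concentration. Step 3: incubate 48 h. Step 4: record percent growth.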 Unmarked numbers belong to inactive results. Activity calls are given as the source filed them.

system: ACHN renal; test: NCI-60 one-dose screen, 48 h (100 = growth as untreated, 0 = no growth, -100 = all killed); conditions: 10 µM unless noted
Procedure: Growth inhibition of the ACHN human tumor cell line is measured as a screen for anti-cancer activity. Cells are grown in 96 well plates and exposed to the test compound for 48 hours. Compounds are tested at a single concentration, which is 10^-5 M for most compounds. The reported endpoint is percent growth (GI% or GIPRCNT), where numbers from 0 - 100% represent growth inhibition, and numbers from -100% - 0 represent cell death. For example, a value of 40 represents 60% growth inhibition. A value of 0 means no net growth occurred over the course of the experiment. A value of -40 indicates 40% of cells at the beginning of the experiment died by the end of the experiment. A value of -100 means all cells are dead at the end of the experiment.
NCI-60 Human Tumor Cell Lines Screen was performed using the standard one-dose NCI protocol, which is described in more detail at https://dtp.cancer.gov/discovery_development/nci-60/default.htm.
Compounds with GIPRCNT values below 10 were considered active. Activity score was based on GIPRCNT using the following formula: […]
Score is 0 for GIPRCNT values of 100 or above, 50 for GIPRCNT values of 0, and 100 for GIPRCNT values of -100.

With CCSc1oc(-c2ccccc2)nc1[P+](c1ccccc1)(c1ccccc1)c1ccccc1 the growth was -5.44% (active).
In the case of OB1OCc2cc(/C=C/c3cccc(C(F)(F)F)c3)ccc21, the growth is reported as -91.6% (active).
CCC(=C(c1ccc(OCCN2CCCCC2)cc1)c1ccc(OCCN2CCCCC2)cc1)c1ccc(Cl)cc1 was tested, and the growth was -99.7% (active).
O=C(Nc1cccc(-c2ccc(Cl)c(C(F)(F)F)c2)c1)C1CCN(Cc2cccc3cccnc23)CC1 was tested, and the growth was -90.6% (active).
With Cc1ccc(-c2nc(N3CCCNCC3)c3oc(-c4ccc(C)cc4)nc3n2)cc1 the growth was -77.1% (active).

Going from Oc1c(Br)cc(Br)c2ccc(Cn3cc(-c4ccc(C(F)(F)F)cc4)nn3)nc12 to COc1ccc(/C=C(\C#N)n2nnc3ccc(Cl)cc32)cc1, the growth rises from 26.4% to 45.6%.

First: CC(=O)n1nc(C(=O)OC(C)(C)c2ccccc2)c2ccccc21
Second: N#C/C(=C\c1c(-c2ccccc2)[nH]c2ccccc12)C(N)=O
The growth of the first is higher: 100% for the first, 88.8% for the second.

First: NC(=O)c1c(NC(=O)c2ccc3ccccc3c2)sc2c1CCC(=O)C2
Second: COc1ccc(NC(=O)c2sc3nc(C)c(C(=O)/C=C/c4ccccc4)cc3c2N)cc1
The growth of the first is lower: 34.2% for the first, 50.3% for the second.

Going from CC(C)C1=NOC(=O)C1=Cc1cn(-c2ccccc2)nc1-c1ccc(F)cc1 to CC1=NC2=Nn3c(c4cnn(-c5ccccc5)c4n/c3=N\N)NN2C(c2ccccc2)=C1, the growth rises from 71.4% to 85.8%.

Going from CCCCNCCCCCNc1cc(OC)cc2cccnc12 to COCCn1cc(-c2nc(-c3cc4cccnc4[nH]3)cs2)c2cc(OC)ccc21, the growth falls from 100% to 22.4%.

Compared with CCCCNC(=O)Oc1ccc(/C(=C(/C)Cc2ccc(OC)cc2)c2ccc(OCCN3CCCC3)cc2)cc1, CCCCNC(=O)Oc1ccc(/C(=C(/C)Cc2ccc(OC)cc2)c2ccc(OCCN(CC)CC)cc2)cc1 is lower in growth: 91.9% for the first, 91.1% for the second.

Compared with O=C1NC(=O)C(Cc2ccc(OCc3ccc(-c4ccc(Cl)cc4Cl)cc3)cc2)S1 (stereo not given), O=S(=O)(Nc1cc(Cl)ccc1Cl)c1ccc(-c2cnc(C3CC3)o2)cc1 is lower in growth: 55.2% for the first, 34.2% for the second.

Compared with COc1cc2cc(NCc3cccc(Cl)c3)nc(C)c2cc1OC, COc1ccccc1CNc1c2ccccc2nc2ccccc12 is lower in growth: 43.5% for the first, 22.7% for the second.

Compared with c1ccc2cc(C[n+]3ccn(CCCCCCCCCCn4cc[n+](Cc5ccc6ccccc6c5)c4)c3)ccc2c1, O=C1C(Cl)=C(NCCCCCCNC2=C(Cl)C(=O)c3ccccc3C2=O)C(=O)c2ccccc21 is higher in growth: 52.2% for the first, 104% for the second.

Going from O=C(O)c1cn(C2CC2)c2cc(N3CCN(Cc4ccc5ccccc5c4O)CC3)c(F)cc2c1=O to C=CC(=O)N1CCN(c2cccc(Oc3nccc(Nc4nnc(-c5ccc(Br)cc5)s4)n3)c2)CC1, the growth rises from 59% to 72.9%.

Compared with O=C1C(Cl)=C(Nc2ccc(S(=O)(=O)N3CCOCC3)cc2)C(=O)c2ccccc21, O=S(=O)(c1ccccc1)n1cc2c(c1)-c1nc(Nc3ncccn3)sc1CC2 is lower in growth: 59% for the first, 22.9% for the second.

Compared with CCCCC1=C(P(=O)(O)O)N[C@H](C(=O)O)CS1, CCCC/C=C/[C@@H]1C[C@H]1CCO is higher in growth: 97.9% for the first, 104% for the second.

Going from CC(C)(C)CC(C)(C)NC(=O)Nc1ncccc1OCc1ccccc1 to C=CCOC(=O)Nc1cccn([C@H](Cc2ccccc2)C(=O)NCCC(C)C)c1=O, the growth rises from 94.4% to 103%.

Compared with O=S(=O)(Nc1cc(F)cc(Cl)c1)c1ccc(-c2cnc(C3CC3)o2)cc1, CN(c1cc2ncc(=O)[nH]c2cc1NC(N)=NCc1ccc(Cl)cc1)C1CCCCC1 is higher in growth: 34.4% for the first, 98.3% for the second.

Compared with CC(=O)O[C@@H]1C[C@]2(C(C)C)O[C@@]1(C)[C@@H]1CCC(C)=C1[C@@H]2OC(=O)/C=C/c1ccccc1, C=CCc1c(O)c(C(=O)/C=C/c2ccccc2)c(OC)c2ccoc12 is higher in growth: 34.6% for the first, 51.7% for the second.

Compared with COC(=O)CC[C@@H]1O[C@@H](c2cccc(C(F)(F)F)c2)[C@@H](O)[C@H]1O, CCOc1ccccc1Cn1ccnc1CCc1c(Cl)c(O)cc(O)c1C(=O)OC is lower in growth: 103% for the first, 98.3% for the second.

First: Oc1c(I)cc(I)cc1CNCc1ccccn1
Second: CSc1nc2ccccc2cc1/C=[N+](\[O-])c1ccccc1
The growth of the first is lower: 24.6% for the first, 80% for the second.

Compound COc1ccc(C(C)=O)cc1S(=O)(=O)Nc1c(N)nc(SC)[nH]c1=O has a growth of 106%.
